Data as given in article PMC4336329 (PLoS ONE, 2015).
About 14,000 (4.5%) of roughly 310,000 compounds showed an effect of 50% or more. Effects have a minus sign here. For the sample, strong results were picked, then their nearest neighbours and some compounds at random.

Biological target: human ether-à-go-go-related gene (hERG) potassium channel (human, UniProt Q12809)
Assay: primary screen, population patch clamp on CHO cells stably expressing hERG; higher = less effect of the substance
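Further: peak tail current of the secondary pulse compared with the same well before compound.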

human ether-à-go-go-related gene (hERG) potassium channel, sequence (Q12809 whole entry, looked up): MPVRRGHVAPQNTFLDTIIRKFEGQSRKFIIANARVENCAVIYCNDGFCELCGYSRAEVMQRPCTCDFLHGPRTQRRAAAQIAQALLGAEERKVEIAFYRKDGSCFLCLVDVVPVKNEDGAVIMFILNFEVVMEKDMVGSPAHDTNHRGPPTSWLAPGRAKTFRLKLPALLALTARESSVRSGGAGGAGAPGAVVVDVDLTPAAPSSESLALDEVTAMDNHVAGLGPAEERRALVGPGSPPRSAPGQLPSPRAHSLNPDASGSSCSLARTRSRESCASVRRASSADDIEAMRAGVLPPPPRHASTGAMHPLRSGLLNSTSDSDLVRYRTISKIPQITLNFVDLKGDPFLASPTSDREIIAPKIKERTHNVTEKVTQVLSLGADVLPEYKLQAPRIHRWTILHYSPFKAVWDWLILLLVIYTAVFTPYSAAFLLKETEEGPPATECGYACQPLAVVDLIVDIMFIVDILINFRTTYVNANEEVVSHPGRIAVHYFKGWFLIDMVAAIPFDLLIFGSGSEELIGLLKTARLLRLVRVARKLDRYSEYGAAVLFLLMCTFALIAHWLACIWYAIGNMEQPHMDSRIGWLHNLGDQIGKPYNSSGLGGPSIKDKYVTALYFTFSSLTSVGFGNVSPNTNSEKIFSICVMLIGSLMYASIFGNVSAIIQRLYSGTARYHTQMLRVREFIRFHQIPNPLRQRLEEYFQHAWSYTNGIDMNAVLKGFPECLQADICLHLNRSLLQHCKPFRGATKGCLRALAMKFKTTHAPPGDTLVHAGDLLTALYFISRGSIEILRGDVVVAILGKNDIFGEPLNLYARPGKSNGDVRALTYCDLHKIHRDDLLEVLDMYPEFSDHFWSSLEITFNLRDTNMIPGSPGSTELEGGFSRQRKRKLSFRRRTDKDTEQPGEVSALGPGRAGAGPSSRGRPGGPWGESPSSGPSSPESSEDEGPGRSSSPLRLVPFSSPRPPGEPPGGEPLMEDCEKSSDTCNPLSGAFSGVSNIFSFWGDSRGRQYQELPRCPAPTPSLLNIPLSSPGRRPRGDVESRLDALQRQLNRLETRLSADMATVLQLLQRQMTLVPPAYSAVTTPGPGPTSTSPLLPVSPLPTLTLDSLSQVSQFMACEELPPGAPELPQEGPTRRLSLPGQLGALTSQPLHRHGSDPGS

| Compound | hERG current change (%, negative = inhibition) at 10uM [%] |
| --- | --- |
| CCOc1ccc(C(=O)OCC(=O)NC(C)C)cc1 | 22.3 |
| CC1Oc2cc3c(-c4c(O)cc(O)c5c(O)c6c(cc45)OC(C)C(C)C6=O)c(O)cc(O)c3c(O)c2C(=O)C1C (stereo not drawn) | 10.8 |
| COc1ccc(N2CCN(C(=O)c3oc4ccccc4c3NC(=O)Cc3ccc(OC)c(OC)c3)CC2)cc1 | -28.7 |
| COc1cccc(C(=O)Nc2ncc3c(n2)CC(c2ccc(OC)cc2OC)CC3=O)c1 (stereo not drawn) | -17.3 |
| O=C(Oc1c(Br)cc([N+](=O)[O-])cc1Br)c1cccnc1 | 16.7 |
| COc1ccc(OCCCC(=O)NCCc2ccccc2)cc1 | -7.79 |
| CCOc1ccc(S(=O)(=O)N2CCC(C(=O)NCCN3CCOCC3)CC2)cc1C | 1.77 |
| Cc1c(C(=O)N(C)C)sc2nc(-c3ccccn3)[nH]c(=O)c12 | -2.71 |
| COc1cccc(N2CCN(C(=O)c3ccc(CS(=O)Cc4ccccc4Cl)o3)CC2)c1 (stereo not drawn) | -70.7 |
| CCOC(=O)N1CCN(Cc2nc(-c3ccc(Cl)cc3)no2)CC1 | -30.6 |
| COc1cc(CN2CCN(Cc3cccc(OC)c3OC)CC2)cc(OC)c1 | -34.2 |
| Cc1cc(NC(=O)c2ccc([N+](=O)[O-])cc2)n(CCC#N)n1 | 11 |
| CCOc1ccc(S(=O)(=O)N(CC)CC)cc1NC(=O)CSCc1c(C)noc1C | -67.2 |
| O=C(c1ccncc1)N(Cc1ccco1)Cc1cc2ccccc2[nH]c1=O | -43.5 |
| Cc1c(C(=O)NCc2ccccc2)oc2ccc(S(=O)(=O)N3CCCC3)cc12 | 2.65 |
| COc1ccc(C)c2sc(N(CCCN(C)C)C(=O)CS(=O)(=O)c3ccc(F)cc3)nc12.Cl | -60.3 |
| Cc1cc2cc(C#N)c(NCCNC(=S)NCCCN3CCOCC3)nc2cc1C | -24.5 |
| O=c1c(Cc2c(F)cccc2Cl)c(O)ccn1Cc1ccc(F)cc1 | -0.211 |
| COc1ccc(C)cc1NC(=O)C(OC(=O)c1ccc(Cl)c(S(=O)(=O)N(C)c2ccccc2)c1)c1ccccc1 (stereo not drawn) | -0.711 |
| COCCCNC(=O)c1cn(-c2cccc(OC)c2)c(=O)c2ccccc12 | 18.1 |
| Cn1cc(CN2CCCC(C(=O)c3cccs3)C2)c(-c2cccc(Cl)c2)n1 (stereo not drawn) | -39.2 |
| O=C(NCCCn1ccnc1)C(Cc1ccccc1)N1C(=O)c2ccccc2C1=O (stereo not drawn) | -34.5 |
| COC(=O)c1sccc1S(=O)(=O)N1CCCC(N(C)CCc2ccccn2)C1 (stereo not drawn) | -22.7 |

| Compound | hERG current change (%, negative = inhibition) at 10uM [%] |
| --- | --- |
| CSCCC(NC(=O)c1ccc(Cl)cc1Cl)C(=O)OC1CCCCC1=O (stereo not drawn) | -26.7 |
| CN(C)CCC#CC(O)(c1ccccc1)c1ccccc1 | -32.1 |
| O=C(CCS(=O)(=O)c1ccc(Cl)cc1)N1CCN(c2ccc(F)cc2)CC1 | -76.1 |
| COc1ccc(N2CCN(C(=O)c3cc4c(C)nc5ccccc5c4o3)CC2)cc1 | -47 |
| Cc1[nH][nH]c(=O)c1C(c1ccc(O)c([N+](=O)[O-])c1)c1c(C)[nH][nH]c1=O | 18.8 |
| CCOC(C(=O)OCCCN(CC)CC)(c1ccccc1)c1ccccc1.Cl | -11.5 |
| Cc1ccc(CSCCNC(=O)CSCc2ccc([N+](=O)[O-])cc2)cc1 | -71.4 |
| COc1ccc(CNc2ncc(-c3ccc(Cl)cc3)n2C)c(OC)c1OC.O=C(O)C(=O)O | -47 |
| Cc1ccc(-c2cc(C(=O)N3CCN(C4CCS(=O)(=O)C4)CC3)c3ccccc3n2)cc1 (stereo not drawn) | -60.7 |
| CCN(CC)S(=O)(=O)c1cc(C(=O)Nc2ccncc2)ccc1Cl | -66.3 |
| O=C(O)c1ccc(COc2ccc3c4c(c(=O)oc3c2)CCC4)o1 | 21.4 |
| O=C(/C=C/c1ccccc1)NC(=S)Nc1ccc(CN2CCOCC2)cc1 | -18.9 |
| COc1ccc(C2=NN(C(=O)CN3CCCC3)C(c3ccc(OC)cc3)C2)cc1 (stereo not drawn) | -40.7 |
| CCOc1ccccc1N(CC(=O)NC(C)(C)C)C(=O)Cn1nnc(-c2ccc(C)o2)n1 | -16 |
| O=C(C[n+]1cc(-c2ccc(F)cc2)n2c1CCC2)Nc1nc(-c2ccc(F)cc2)cs1.[Cl-] | -76.7 |
| COc1ccccc1OCc1ccc(C(=O)N(C)c2ccccc2)o1 | 7.76 |
| CCOC(=O)C1CCCN(C(=O)c2cc(S(=O)(=O)N3CCCCC3)c[nH]2)C1 (stereo not drawn) | 14.5 |
| CC(C)CCNC(=O)c1ccc2c(c1)ncn2C1CCCC1 | -54.8 |
| CCC(C)(C(=O)NC1CCCCC1)N(C(=O)CC1NC(=O)NC1=O)c1c(C)n(C)n(-c2ccccc2)c1=O (stereo not drawn) | 12.8 |
| CCc1ccc(C2CC(c3ccc(Cl)cc3)n3nc(N)nc3N2)cc1 (stereo not drawn) | -10.3 |
| O=C(Cc1ccc(NS(=O)(=O)c2ccc(F)cc2)cc1)NCc1ccccc1 | -16.4 |
| CCOP(=O)(O)c1ccccc1OCCCCCOc1ccccc1P(=O)(O)OCC | 14.5 |
| CC(=O)c1ccc2c(c1)C1C(Cl)C(Sc3ccccc3[N+](=O)[O-])CC1C(C(=O)O)N2 (stereo not drawn) | -20.8 |

| Compound | hERG current change (%, negative = inhibition) at 10uM [%] |
| --- | --- |
| COc1ccc(NC(=S)N2CCN(S(C)(=O)=O)CC2)cc1OC | 4.68 |
| Cc1ccc(CNC(=O)CN2CCN(Cc3ccc(C)cc3)C2=O)cc1 | -26.5 |
| Brc1ccc2nc(N3CCCC3)sc2c1 | 13 |
| Cc1ccccc1NC(=O)c1ccccc1NC(=O)c1ccccc1F | 11.3 |
| CCc1noc(C)c1C(=O)OC(C)C(=O)NCc1ccc(OC)cc1 (stereo not drawn) | -15.3 |
| COc1ccc(N2CC(C(=O)NC3CC(C)(C)NC(C)(C)C3)CC2=O)cc1 (stereo not drawn) | -2.68 |
| C=CCSc1nnc(CNC(=O)c2ccccc2C)n1C(C)C | 5.68 |
| CCCN(CC(=O)Nc1ccccc1C)C(=O)Cc1n[nH]c(=O)c2ccccc12 | -10.2 |
| Cc1c(CCO)sc[n+]1CC(=O)OCCC12CC3CC(CC(C3)C1)C2.[Cl-] | 11.8 |
| COc1cccc(/C=N/Nc2cc(Cl)nc(C)n2)c1O | 20.8 |
| O=C(NCc1ccc(F)cc1)C(c1ccccc1)c1ccccc1 | 4.43 |
| Cc1ccc(C2=NCCn3c2c2ccc(C(F)(F)F)cc2[n+]3[O-])cc1 | -26.2 |
| Clc1ccc(-n2cc(-c3ccc(Br)cc3)[n+]3c2CCCCC3)cc1.[Br-] | -49.4 |
| CC(NC(=O)COC(=O)c1cc([N+](=O)[O-])ccc1N1CCOCC1)c1ccc(F)cc1 (stereo not drawn) | -56.8 |
| O=C(NCCc1ccccc1)C1CCN(C(=O)c2ccc([N+](=O)[O-])cc2)CC1 | -63.2 |
| Cc1nnc(C)c2c(C)n(C(c3ccccc3)c3ccccc3)c(C)c12 | -71.4 |
| O=C(CSc1nnc(-c2ccccc2)c(-c2ccccc2)n1)NCc1ccco1 | -55.5 |
| Cn1c(=O)c2c(nc(CN3CCN(C(=O)c4ccco4)CC3)n2CCCc2ccccc2)n(C)c1=O | -68.5 |
| CCN1C(=O)C(CC(=O)Nc2ccc(F)cc2)N(CCc2ccc(OC)cc2)C1=S (stereo not drawn) | -0.637 |
| COc1ccc(-n2cc(CN(C)Cc3n[nH]c(=O)[nH]3)c(-c3cccc(F)c3)n2)cc1 | -15.4 |
| c1ccc2c(c1)Sc1ccccc1N2CC1CN2CCC1CC2 (stereo not drawn) | -53.1 |
| COc1ccc(-n2ncc3c2CC(C)(C)CC3NC(=O)Cc2nonc2C)cc1 (stereo not drawn) | 3.4 |
| COc1cc(C(=O)NCCCN2CCCC2=O)cc(Br)c1OCc1ccccc1 | -50.7 |

| Compound | hERG current change (%, negative = inhibition) at 10uM [%] |
| --- | --- |
| CN(C)c1ccc(/C=C(\NC(=O)c2ccccc2)C(=O)NCCCN2CCOCC2)cc1 | -10.4 |
| O=C(CCNS(=O)(=O)c1ccccc1)Nc1ccc(Cl)cc1C(=O)c1ccccc1 | -32.9 |
| O=C(/C=C/c1ccco1)N/C(=C\c1ccccc1)C(=O)NCCc1nc2ccccc2[nH]1 | -46.3 |
| O=C(Nc1cnn(Cc2ccc(F)cc2)c1)C(c1ccccc1)c1ccccc1 | -30.1 |
| COc1ccc(C(=O)CCN2CCN(c3ccccc3F)CC2)cc1.Cl | -71.5 |
| O=C(NCc1cccnc1)Nc1ccc(Cl)c(Cl)c1 | -0.174 |
| COc1ccc(C2Nc3ccccc3C(=O)N2NC(=O)c2ccccc2)cc1OC (stereo not drawn) | 3.24 |
| COc1ccc(Nc2nnc(-c3ccc(C(N)=O)cc3)c3ccccc23)cc1 | -33.9 |
| O=C(CSc1nnc(COc2ccccc2)n1Cc1ccco1)c1ccc(F)cc1 | -21.1 |
| COc1ccccc1C1CCN(Cc2ccc(Cl)c(Cl)c2)CC1 | 12.3 |
| CCOC(=O)c1cnc(SCCN2CCOCC2)nc1N | 9.59 |
| CCC(=O)Nc1ccc(N2CCN(CC)CC2)c(Cl)c1 | -3.56 |
| Cc1ccc(CNC(=O)c2oc3ccc(S(=O)(=O)N4CCC5(CC4)OCCO5)cc3c2C)cc1 | -3.35 |
| COc1ccc(N2CCN(CCNC(=O)Nc3cc(Cl)ccc3OC)CC2)cc1 | 3.23 |
| O=C(COc1ccc(Cl)cc1)NCc1nnc2c3ccccc3c(-c3ccccc3)nn12 | -66.9 |
| Cc1c(Cl)cccc1NC(=S)N(CCN(C)C)C(C)c1ccco1 (stereo not drawn) | -55.9 |
| Cc1cccc(C)c1NC(=O)CSc1nnc(Cn2nnc(-c3ccccc3)n2)n1-c1ccccc1 | -22.3 |
| Cn1cc(C(=O)c2ccc(F)cc2)cc1-c1nc2ccccc2n1C | -50.5 |
| CCCCCN1C=CC=C/C1=C\C=C(C#N)C#N | -70.9 |
| Cc1cc(C(=O)Nc2cccc(C)c2C)n(-c2ccccc2)n1 | -11.7 |
| CCOC(=O)NC(c1ccc(C(C)C)cc1)C(Cl)(Cl)Cl (stereo not drawn) | 1.44 |
